Results as given in the supplement of paper PMC7411054.
Where a name gives a salt, the structure may show the parent alone.

How the values were obtained:
Settings in all cases: treatment time: 24 h
[1] = test system: A549-GM130-SQSTM1; assay: lowest phenotypically active concentration; higher = less potent
In short: (§1)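 Fifteen reporter lines derived from A549, HepG2 and WPMY1 cells by gene editing, carrying BFP for segmentation plus GFP and RFP/FusionRed markers, were exposed to 0.3, 1, 3 or 9 µM for 24 h in four wells each and imaged live. Live-cell features from each well were normalised to solvent control wells. A well set counted as deviating when ≥3 of 4 wells lay beyond the 95th percentile of control Euclidean distances, and as reproducible when the median replicate Pearson correlation exceeded the 95th percentile of non-replicates. Phenotypic activity was assigned only when both criteria were met.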

[2] = test system: A549-ACTB-RAB5A; assay: phenotypically active (imaging signature differs from DMSO and reproducible) at any of 0.3-9 uM (binary (1 = active, 0 = inactive)); higher = active
In short: as §1

[3] = test system: A549-CANX-COX4; assay: as above
In short: as §1

[4] = test system: A549-GM130-SQSTM1; assay: as above
In short: as §1

[5] = test system: A549-TP53BP1-CLTA; assay: as above
In short: as §1

[6] = test system: A549-TUBA1B-RELA; assay: as above
In short: as §1

[7] = test system: HepG2-ACTB-RAB5A; assay: as above
In short: as §1

[8] = test system: HepG2-CANX-COX4; assay: as above
In short: as §1

[9] = test system: HepG2-GM130-SQSTM1; assay: as above
In short: as §1

[10] = test system: HepG2-TP53BP1-CLTA; assay: as above
In short: as §1

[11] = test system: HepG2-TUBA1B-RELA; assay: as above
In short: as §1

[12] = test system: WPMY1-ACTB-RAB5A; assay: as above
In short: as §1

[13] = test system: WPMY1-CANX-COX4; assay: as above
In short: as §1

[14] = test system: WPMY1-GM130-SQSTM1; assay: as above
In short: as §1

[15] = test system: WPMY1-TP53BP1-CLTA; assay: as above
In short: as §1

[16] = test system: WPMY1-TUBA1B-RELA; assay: as above
In short: as §1

[17] = test system: HepG2-GM130-SQSTM1; assay: lowest phenotypically active concentration; higher = less potent
In short: as §1

[18] = test system: WPMY1-GM130-SQSTM1; assay: as above
In short: as §1

[19] = test system: HepG2-CANX-COX4; assay: as above
In short: as §1

SMILES	lowest phenotypically active concentration [1] [µM]	phenotypically active [2]	phenotypically active [3]	phenotypically active [4]	phenotypically active [5]	phenotypically active [6]	phenotypically active [7]	phenotypically active [8]	phenotypically active [9]	phenotypically active [10]	phenotypically active [11]	phenotypically active [12]	phenotypically active [13]	phenotypically active [14]	phenotypically active [15]	phenotypically active [16]	lowest phenotypically active concentration [17] [µM]	lowest phenotypically active concentration [18] [µM]	lowest phenotypically active concentration [19] [µM]
COc1ccc(-n2c(SCCCN3C(=O)c4cccc5cccc(c45)C3=O)nnc2-c2ccncc2)cc1	3	0 (inactive)	0 (inactive)	1 (active)	0 (inactive)	1 (active)	0 (inactive)	0 (inactive)	0 (inactive)	0 (inactive)	0 (inactive)	0 (inactive)	0 (inactive)	0 (inactive)	0 (inactive)	0 (inactive)	–	–	–
O=S(=O)(c1ccccc1)N(CC(F)(F)F)c1ccc(C(O)(C(F)(F)F)C(F)(F)F)cc1	9	0 (inactive)	0 (inactive)	1 (active)	0 (inactive)	0 (inactive)	0 (inactive)	0 (inactive)	0 (inactive)	0 (inactive)	0 (inactive)	0 (inactive)	0 (inactive)	0 (inactive)	0 (inactive)	0 (inactive)	–	–	–
Cc1nc2sccn2c(=O)c1CCN1CCC(=C(c2ccc(F)cc2)c2ccc(F)cc2)CC1 [Ritanserin]	–	1 (active)	0 (inactive)	0 (inactive)	0 (inactive)	0 (inactive)	0 (inactive)	0 (inactive)	1 (active)	0 (inactive)	1 (active)	0 (inactive)	0 (inactive)	1 (active)	0 (inactive)	0 (inactive)	9	9	–
CCc1ccc(/C=C/C(=O)Nc2ccc(C(C)=O)cc2)o1 [Heclin]	9	0 (inactive)	0 (inactive)	1 (active)	0 (inactive)	1 (active)	0 (inactive)	0 (inactive)	0 (inactive)	0 (inactive)	0 (inactive)	0 (inactive)	0 (inactive)	0 (inactive)	0 (inactive)	0 (inactive)	–	–	–
CCOC(=O)N1CCC(=C2c3ccc(Cl)cc3CCc3cccnc32)CC1 [loratadine]	–	1 (active)	0 (inactive)	0 (inactive)	0 (inactive)	0 (inactive)	0 (inactive)	1 (active)	0 (inactive)	0 (inactive)	0 (inactive)	0 (inactive)	0 (inactive)	0 (inactive)	0 (inactive)	0 (inactive)	–	–	3
COc1cc2nc3occc3c(OC)c2cc1OC [Kokusaginine]	3	0 (inactive)	0 (inactive)	1 (active)	0 (inactive)	0 (inactive)	0 (inactive)	0 (inactive)	0 (inactive)	0 (inactive)	0 (inactive)	0 (inactive)	0 (inactive)	0 (inactive)	0 (inactive)	0 (inactive)	–	–	–
CCCOc1ccn2c(C(C)=O)cc(-c3ccccc3S(C)(=O)=O)c2c1	9	0 (inactive)	0 (inactive)	1 (active)	0 (inactive)	0 (inactive)	0 (inactive)	0 (inactive)	0 (inactive)	0 (inactive)	0 (inactive)	0 (inactive)	0 (inactive)	0 (inactive)	0 (inactive)	0 (inactive)	–	–	–
COC(=O)C1=CO[C@@H](C)[C@H]2CN3CCc4c([nH]c5ccccc45)[C@@H]3C[C@H]12 [Ajmalicine hydrochloride]	–	0 (inactive)	1 (active)	0 (inactive)	0 (inactive)	0 (inactive)	1 (active)	1 (active)	0 (inactive)	1 (active)	0 (inactive)	0 (inactive)	1 (active)	1 (active)	0 (inactive)	0 (inactive)	–	3	9
N=C(N)NC(=N)NCCc1ccccc1 [phenformin]	9	0 (inactive)	1 (active)	1 (active)	0 (inactive)	0 (inactive)	0 (inactive)	0 (inactive)	0 (inactive)	0 (inactive)	0 (inactive)	0 (inactive)	0 (inactive)	0 (inactive)	0 (inactive)	0 (inactive)	–	–	–
OCCOCCN1CCN(C2=Nc3ccccc3Sc3ccccc32)CC1 [Quetiapine hemifumarate]	9	0 (inactive)	0 (inactive)	1 (active)	0 (inactive)	0 (inactive)	0 (inactive)	0 (inactive)	0 (inactive)	0 (inactive)	0 (inactive)	0 (inactive)	0 (inactive)	0 (inactive)	0 (inactive)	0 (inactive)	–	–	–
CC(C)(C)c1cc(/C=C(\C#N)C(N)=S)cc(C(C)(C)C)c1O	3	0 (inactive)	1 (active)	1 (active)	1 (active)	0 (inactive)	1 (active)	1 (active)	1 (active)	1 (active)	1 (active)	0 (inactive)	0 (inactive)	1 (active)	1 (active)	0 (inactive)	9	9	9
